Shown are actives, neighbours in structure and some others; about 4% of the full set was active somewhere.
tim23-1 inh – tim23-1 yeast growth inhibition. S. cerevisiae tim23-1 growth, BacTiter-Glo luminescence, 24 h. AID 463212. inhibition, % at 20 µM. hit rate 1.3% among 330,000;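 active = growth inhibition of the mutant yeast at or above 50%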;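 note: temperature-sensitive mutant grown at 25 °C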
NLRP3 yeast inh – inhibitors of NALP3 inflammasome in yeast. Yeast reconstituted NLRP3/ASC/caspase-1, beta-gal luminescence, 24 h. inhibition, % at 10 µM. hit rate 0.39% among 330,000. AID 2825;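 active = inhibition of 50% or more; inactive = inhibition below 50%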
NALP1 inh – inhibitors of NALP1 inflammasome in yeast | S. cerevisiae NALP1/ASC/caspase-1 growth, X-gal OD620, 72 h | inhibition, % at 10 µM | hit rate 0.61% among 280,000 | AID 2071; in the data active = inhibition mostly above about 24%, no sharp cut-off; inactive = mostly below about 32%
tim10-1 inh – inhibits growth of tim10-1 mutant yeast; AID 463190; hit rate 2.2% among 330,000; inhibition, % at 20 µM; S. cerevisiae tim10-1 ts strain growth, BacTiter-Glo, 24 h;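 active = inhibition of at least 40%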;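 note: mutant grown at 25 °C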
TIM10 inh – inhibits growth of TIM10 yeast strain; S. cerevisiae TIM10 strain growth, BacTiter-Glo luminescence, 24 h; inhibition, % at 10 µM; hit rate 1.4% among 330,000; AID 463195;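 active = inhibition of 40% or more at the single tested concentration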;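 note: wild-type TIM10 isogenic control strain grown at permissive 25 °C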
NALP3 confirm – confirmation of NALP3 inhibitors in yeast | shares compounds with NLRP3 yeast inh | yeast expressing human NALP3, luminescence | inhibition, % at 10 µM | hit rate 81% among 1,300; in the data active = inhibition above about 48%
Casp1-ASC yeast – active in yeast caspase-1-ASC counter-screen for NALP3 inhibitors; inhibition, % at 10 µM; yeast expressing Caspase-1-ASC, luminescence counter screen; hit rate 66% among 1,000; shares compounds with NLRP3 yeast inh
NALP3 yeast rt – confirmation retest of NALP3 inhibitors in yeast; shares compounds with NLRP3 yeast inh; yeast expressing human NALP3, luminescence read-out; inhibition, % at 10 µM; hit rate 53% among 1,000; AID 488794
tim10-1 confirm – confirmation of tim10-1 mutant yeast growth inhibitors | shares compounds with tim10-1 inh | S. cerevisiae tim10-1 ts strain growth, BacTiter-Glo, 24 h | inhibition, % at 20 µM | hit rate 56% among 7,400 | AID 463213;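 active = inhibition of yeast growth at or above a set limit in either of two repeat tests at 20 µM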;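 note: tim10-1 mutant grown at permissive 25 °C to find synthetic lethal compounds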
TIM10 conf – TIM10 yeast growth inhibition, confirmed; shares compounds with TIM10 inh; S. cerevisiae tim10 strain growth, BacTiter-Glo luminescence, 24 h; inhibition, % at 10 µM; hit rate 63% among 4,600;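 active = inhibition of yeast growth at or above a set limit in either of two replicates at 10 µM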; note: this counterscreen used the strain with wild-type TIM10
tim23-1 confirm – tim23-1 yeast growth inhibition, confirmed. AID 463218. shares compounds with tim23-1 inh. inhibition, % at 20 µM. hit rate 83% among 4,400. S. cerevisiae tim23-1 growth, BacTiter-Glo luminescence, 24 h;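 active = inhibition above about 39% in either of two replicate wells at 20 µM, limit read from the data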;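 note: temperature-sensitive tim23-1 mutant grown at 25 °C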
Of the large screens only hits and unclear results are named; the others gave an inactive call (follow-up assays come after a bar, where shown). Cut-off read from the data, not from the text of the source, unless noted: active = inhibition above about 50%; inactive = the rest.

CC(C)(O)c1cc2ccc(C#Cc3ccsc3)cc2c(=O)o1	tim23-1 inh 60, NLRP3 yeast inh 65 (no result: NALP1 inh) | NALP3 confirm 51 | Casp1-ASC yeast 67 | NALP3 yeast rt 58 | tim23-1 confirm inactive
O=C(Oc1cc(=O)oc2c1c(=O)n1c3c(cccc23)CC1)c1ccc(F)cc1	tim23-1 inh 71, NLRP3 yeast inh 58, tim10-1 inh 46, TIM10 inh 47 | NALP3 confirm 74 | tim10-1 confirm inactive | TIM10 conf inactive | tim23-1 confirm 53
CN1CCN(S(=O)(=O)c2ccc(SCCOc3ccc(Cl)cc3)nc2)CC1	tim23-1 inh 61, NLRP3 yeast inh 74, TIM10 inh 65 (no result: NALP1 inh) | NALP3 confirm 74 | Casp1-ASC yeast inactive | NALP3 yeast rt inactive | TIM10 conf 69 | tim23-1 confirm 39
CCn1ncc(C(=O)Nc2cc(C)on2)c1C	none
CC1CCN(S(=O)(=O)c2ccc(NC(=O)c3cccs3)cc2)CC1	tim23-1 inh 54, tim10-1 inh 42, TIM10 inh 42 | tim10-1 confirm 50 | TIM10 conf 53 | tim23-1 confirm 59
Cc1ccc2nc(-c3ccc(N4C(=O)CC(N5CCCC(C)C5)C4=O)cc3)sc2c1 (centres undefined)	none (no result: tim23-1 inh, NLRP3 yeast inh, tim10-1 inh, TIM10 inh)
COc1ccc(N2Cc3ccccc3C2=NC(=O)c2cncc(Br)c2)cc1	none
Cc1ccc(S(=O)(=O)N[C@H](C(=O)N2CCC(C(=O)N[C@@H](CC(=O)O)C(=O)O)CC2)C(C)C)cc1	none
O=C(Nc1ccc(Nc2ccccc2)cc1)c1ccccc1F	tim23-1 inh 64, NLRP3 yeast inh 52 | NALP3 confirm 68 | Casp1-ASC yeast 58 | NALP3 yeast rt 64 | tim23-1 confirm 61
COc1ccc(NC(=O)COc2ccccc2)cc1NC(=O)c1ccco1	none
C=CCOc1ccc(C2/C(=C(\O)c3ccc4c(c3)CC(C)O4)C(=O)C(=O)N2CCN2CCOCC2)cc1OCC (centres undefined)	none
O=C1C(Cl)=C(NCCCO)C(=O)c2ccccc21	none
O=C(Nc1csc(Cl)c1)c1ccccc1	tim23-1 inh 56, NLRP3 yeast inh 80, TIM10 inh 43 (no result: NALP1 inh) | NALP3 confirm 81 | Casp1-ASC yeast 86 | NALP3 yeast rt 79 | TIM10 conf 41 | tim23-1 confirm 69
O=C(NC(=S)NNC(=O)c1ccccc1O)c1cccs1	tim23-1 inh 53, NLRP3 yeast inh 59, TIM10 inh 51 | NALP3 confirm 78 | Casp1-ASC yeast 70 | NALP3 yeast rt 56 | TIM10 conf 47 | tim23-1 confirm 66
COc1ccc(CCN(C)CC(O)COc2ccc(C(C)=O)cc2OC)cc1OC (centres undefined)	none
O=C(COC(=O)CCC(=O)c1cccs1)Nc1ccccc1[N+](=O)[O-]	none
COC(=O)c1ccc2c(c1O)C(=O)c1ccccc1C2=O	tim23-1 inh 77, NLRP3 yeast inh 54, tim10-1 inh 80, TIM10 inh 91 | NALP3 confirm 61 | Casp1-ASC yeast 61 | NALP3 yeast rt 52 | tim10-1 confirm 75 | TIM10 conf 91 | tim23-1 confirm 82
CCOc1ccccc1C(=O)Nc1cc(Cl)ccc1O	tim23-1 inh 85, NLRP3 yeast inh 52, tim10-1 inh 62, TIM10 inh 59 | NALP3 confirm 72 | Casp1-ASC yeast 66 | NALP3 yeast rt 53 | tim10-1 confirm 54 | TIM10 conf 52 | tim23-1 confirm inactive
CC1(C)CC(=O)C(=Cc2cn(-c3ccccc3)nc2-c2ccccc2)C(=O)C1	tim23-1 inh 64, NLRP3 yeast inh 54, TIM10 inh 64 (no result: NALP1 inh) | NALP3 confirm 83 | Casp1-ASC yeast inactive | NALP3 yeast rt inactive | TIM10 conf inactive | tim23-1 confirm inactive
CCc1cc2c(NCc3ccco3)ncnc2s1	none
O=C(NC(=S)Nc1ccccc1Br)C1CCCCC1	tim23-1 inh 56, NLRP3 yeast inh 53 (no result: NALP1 inh) | NALP3 confirm inactive | Casp1-ASC yeast 59 | NALP3 yeast rt inactive | tim23-1 confirm inactive
CCN(CC)c1ccc(/C=C2\SC(=O)N(C(C)C)C2=O)o1	tim23-1 inh 60, NLRP3 yeast inh 52, tim10-1 inh 62, TIM10 inh 57 | NALP3 confirm inactive | Casp1-ASC yeast 56 | NALP3 yeast rt inactive | tim10-1 confirm 44 | TIM10 conf 64 | tim23-1 confirm 74
CSc1nc2cc(Oc3cccc(Cl)c3Cl)c(Cl)cc2[nH]1	tim23-1 inh 74, NLRP3 yeast inh 83, tim10-1 inh 53, TIM10 inh 55 | NALP3 confirm 91 | Casp1-ASC yeast 96 | NALP3 yeast rt 95 | tim10-1 confirm 51 | TIM10 conf 65 | tim23-1 confirm inactive
Cc1c(C(=O)Nc2nc3ccccc3[nH]2)oc2ccccc12	tim23-1 inh 59, NLRP3 yeast inh 61, TIM10 inh 62 | NALP3 confirm inactive | TIM10 conf inactive | tim23-1 confirm 74
N#C/C(=C\c1ccc([N+](=O)[O-])cc1)c1ccccn1	tim23-1 inh 65, NLRP3 yeast inh 55, tim10-1 inh 46, TIM10 inh 52 | NALP3 confirm 56 | Casp1-ASC yeast inactive | NALP3 yeast rt inactive | tim10-1 confirm 60 | TIM10 conf 57 | tim23-1 confirm 58
O=C(N/N=C/c1ccco1)c1cc(-c2ccccc2)nc2ccccc12	none
COc1ccc(/C=C/C(=O)ONC2=NCCCCC2)cc1OC	tim23-1 inh 58, tim10-1 inh 68, TIM10 inh 49 | tim10-1 confirm 69 | TIM10 conf 37 | tim23-1 confirm inactive
COc1ccccc1NC(=O)CSCc1ccc([N+](=O)[O-])cc1	NLRP3 yeast inh 65.4, NALP1 inh 41.2, TIM10 inh 49.7 | NALP3 confirm 60.0 | Casp1-ASC yeast 59.0 | NALP3 yeast rt 50.8 | TIM10 conf inactive
CC(C)(C)c1ccc(OCCCNCc2ccccc2)cc1	none
O=C1Nc2ccccc2/C1=C/c1ccccc1F	tim23-1 inh 53, NLRP3 yeast inh 53, TIM10 inh 56 | NALP3 confirm 53 | Casp1-ASC yeast inactive | NALP3 yeast rt inactive | TIM10 conf 57 | tim23-1 confirm 45
N#C/C(=N\Nc1cccc([N+](=O)[O-])c1)C(=O)c1ccc(Br)cc1	none
